# Assay results reported in ChEMBL document CHEMBL4513216, “Probing the Open Global Health Chemical Diversity Library for Multistage-Active Starting Points for Next-Generation Antimalarials” (ACS Infect Dis, 2020).
# The campaign covered roughly 69,000 compounds. About 8,600 (12%) showed an effect of 50% or more. What follows is part of a selection rich in strong results, with near analogues and random picks from the rest.
# Test system: Plasmodium berghei
# Assay: Screen against P. berghei liver stage (PbLuc), transformed with Luciferase, at 10uM
# Type: functional, HepG2
# Conditions: tested at 10 uM
row,Compound,INHIBITION [%]
1,CCCc1nc(CN2CCN(C(C)c3nc(C4CC4)no3)CC2)no1 (stereo not given),-27.8
2,Nc1cc(-c2c[nH]nc2C2CCN(C(=O)C3CCCC3)C2)ccn1 (stereo not given),31.75
3,COc1c(CNC2CCN(c3ccccn3)CC2)c(C(C)C)nn1C,40.2
4,CC(C)(NC(=O)CCc1ccco1)c1ccc2c(c1)OCCO2,10.6
5,CNS(=O)(=O)c1cccc(C(C)NCc2cccc(OC)c2)c1 (stereo not given),20.1
6,Cc1cccc(OC2CCN(c3ccc(C#N)cn3)CC2)n1,51.1
7,CSc1ccc(S(=O)(=O)NC2CNC(=O)C2)cc1 (stereo not given),42.1
8,Cn1nc(CN2CCCCC2)c2c1CN(C(=O)c1cccc(C#N)c1)C2,46.3
9,CCc1cnc(CN2CCC(N(C)Cc3noc(C)n3)C2)o1 (stereo not given),13.6
10,CC(C)(C)c1cc(C[C@H]2CNCC[C@H]2CC(=O)Nc2ccccc2)no1,44.4
11,CC(C)N(C)C[C@H]1C[C@@H]2CN(Cc3ccco3)C[C@@H]2O1,8.74
12,Cc1cnc(C(=O)N2C[C@H]3CN(Cc4cccnc4)C[C@H]3C2)cn1,-6.21
13,COc1ccccc1CCC(=O)N1CCCC(OCc2cccnc2)C1 (stereo not given),25.8
14,Cn1cc(-c2cccc(CNC(=O)N3CCC[C@@H]3CO)c2)cn1,-21.6
15,COCCNC(=O)c1ccccc1-n1cc(CN)cn1,17.1
16,CCc1nc(C)ncc1C(=O)N1CCN(CC)c2ccccc21,47.7
17,CCCC1(CO)CCCN(C(=O)CN2CCN(CC)CC2)C1 (stereo not given),17.4
18,Cc1nc(CN(C)C2CCN(Cc3cccc(F)c3)C2)no1 (stereo not given),17.5
19,CC(=O)N1CCC(c2nn(C)c(=O)n2-c2ccccc2)CC1,35.2
20,CN(Cc1cccnc1)C[C@H]1OC[C@@H]2CCN(C(=O)C3CC3)C[C@@H]21,54.8
21,CCOC(=O)C1CCN(C(=O)c2cc(OCC)c3ccoc3c2)CC1,-13.9
22,O=C(NCC1CC1)[C@H]1CC[C@@H]2[C@@H](CCN2Cc2nccs2)O1,46.1
23,O=C(c1ccncc1)N1CCN2C[C@H](Oc3cncnc3)C[C@H]2C1,23.3
24,CCOCCN1CCN([C@@H]2c3ccccc3C3(CCNCC3)[C@H]2O)CC1,29.4
25,Cc1nn(C)cc1CN(C)C(=O)c1ccncc1,69.9
26,Cc1nc(N2CCOCC2)nc2c1CCN(Cc1nccn1C)CC2,38.5
27,Fc1cccc(-c2nc(CN3CCCC(Cn4cncn4)C3)co2)c1 (stereo not given),11.9
28,CC(=O)NCC(=O)N1CCn2cc(CN3CCCCC3)nc2C1,68.8

row,Compound,INHIBITION [%]
1,CC(=O)c1cc(CN2C[C@@H](NS(=O)(=O)N(C)C)[C@H](C(C)C)C2)cs1,52.2
2,O=C(NCCc1csc(-c2ccncc2)n1)C1CC(=O)N(C2CC2)C1 (stereo not given),2.66
3,CC(C)[C@H]1CN(C2Cc3ccccc3C2)C[C@@H]1NS(=O)(=O)N(C)C,55
4,O=C(c1ccc(S(=O)(=O)NCc2ccon2)cc1)N1CCNCC1,41.3
5,CN(C)C(=O)c1cn[nH]c1C1CCCN1Cc1c[nH]cn1 (stereo not given),18.4
6,Cc1ccccc1N1CCCN(C(=O)CCCS(N)(=O)=O)CC1,21.6
7,Cc1nnc2n1CCN(CCOc1ccc(C(C)(C)C)cc1)C2,13.3
8,CC(=O)N1CCC(Cc2cnc(-c3c(C)n[nH]c3C)cn2)CC1,1.5
9,CCNC(=O)N1CCC(NC(=O)NCCCc2cccc(F)c2)C1 (stereo not given),35
10,CCOCCn1c(=O)[nH]c2cc(C(=O)N(C)CCc3cn[nH]c3)ccc21,50.1
11,CC(C)COCCC(=O)NS(=O)(=O)c1ccc(Cl)s1,62.4
12,CC(NC(=O)NCCCO)c1ccc2c(c1)NC(=O)CO2 (stereo not given),-11.4
13,CN1CCc2[nH]nc(C(=O)N3CCC4(CCCO4)CC3)c2C1,71.2
14,NCc1n[nH]c(-c2ccc(F)cc2)n1,-19.7
15,O=C(CSc1nnc[nH]1)NCc1cccs1,-95.7
16,OC1(CN2CCC(Oc3cccnc3)CC2)CNCCOC1 (stereo not given),-16.8
17,Cc1nc2sccn2c1CNC1(c2ccccc2F)CCCC1,52.4
18,c1ccc(N2CCC3(CCCN(c4ncccn4)C3)C2)nc1 (stereo not given),-56.2
19,CCS(=O)(=O)N1CCOCC2(CCN(c3ccccn3)C2)C1 (stereo not given),11.4
20,COc1ncc(C(=O)NCc2ccc(Br)cc2)cn1,59.8
21,CNc1nc(CNC(=O)Nc2cccc(C(C)OC)c2)cs1 (stereo not given),13.957
22,CCCn1nnnc1CN(CC)CC1COc2ccccc2O1 (stereo not given),45.9
23,CC(C)c1cc(N(C)Cc2cc(C3CC3)on2)n2nccc2n1,32.5
24,CN(C)CCN(CC1CCCO1)C(=O)Cc1cn2ccccc2n1 (stereo not given),28.7
25,Cc1noc(C)c1CN1C[C@@H]2CCCO[C@@H]2[C@H](Nc2ccccn2)C1,16.4
26,CN(C)CCN1CCOCC2(CCN(Cc3ccc[nH]3)CC2)C1,-7.94
27,CN1CCC2(CC1)CN(C(=O)c1cnccn1)Cc1ccccc12,18.3
